The values that follow come from the supplement of paper PMC4894684.

Counter-ions that a name gives are not always drawn. ± gives the standard deviation of the averaged measurements.

This assay has as its system Toxoplasma gondii RH (in HFF). Briefly: parasite growth relative to the screen mean (all compounds = 100%); higher = less inhibition of parasite growth. Particulars: 5 µM; 72 h; oxygen 21 %. Put shortly: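 Library compounds, held as 10 mM DMSO stocks, were pinned to 5 µM final onto confluent human foreskin fibroblasts in 96-well plates. The cells were infected within 2 h with RH β-Gal–GFP Toxoplasma (MOI 1:5), grown 72 h at 21% O2, and assayed for parasite number by CPRG β-Gal using in-plate standard curves. Growth is reported relative to the screen mean, in which all compounds = 100%, averaged over two screens, and CellTiter-Blue checked uninfected host-cell viability.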
Compound `O=C(O)C1=CCCN(CCON=C(c2ccccc2)c2ccccc2)C1` gave a parasite growth of 159 ± 9.8%.

Compound `COc1ccc(-n2[nH]c3c4c(ncc3c2=O)CCCCC4)cc1` gave a parasite growth of 105 ± 28%.

Compound `O=C1C=CC(=O)C2=C1C1c3ccccc3C2c2ccccc21` came in with a parasite growth of 137 ± 48%.

As for `Cn1cc(C2=C(c3cn(CCCSC(=N)N)c4ccccc34)C(=O)NC2=O)c2ccccc21` [Ro 31-8220 mesylate], the parasite growth was less than 0%.

In turn, `Nc1ncnc2nc(-c3ccc(N4CCOCC4)nc3)cc(-c3cccc(Br)c3)c12` [ABT 702 dihydrochloride] came in with a parasite growth of 100 ± 9.5%.

Compound `CCN(CC)CCOc1ccc(Cc2ccccc2)cc1` [DPPE fumarate] gave a parasite growth of 75.7 ± 1.7%.

`CCCCc1nn(-c2ccccc2C(F)(F)F)c(=O)n1Cc1ccc(-c2ccccc2S(=O)(=O)NC(=O)c2sccc2C)cc1` showed a parasite growth of 137 ± 20%.

For the compound `CC#CCOC(=O)c1c(C)nc2sc3c(c2c1N)CCC(O)C3` (stereo unspecified), the parasite growth is 117.8 ± 0.28%.

`CC(Oc1ccc(O)cc1)(P(=O)(O)O)P(=O)(O)O` registered a parasite growth of 101 ± 21%.

In the case of `O=C1CCc2c(ccc3ccccc23)O1` [Splitomicin], the parasite growth turned out to be 149 ± 2.2%.

The compound `NC(=O)c1cccc(N)c1` [3-Aminobenzamide] registered a parasite growth of 129 ± 30%.

Take `C/N=C(/NC#N)NCCSCc1csc(NC(=N)N)n1` [Tiotidine]: the parasite growth turned out to be 122 ± 30%.

Take `Nc1ccc(-c2cccc3c(=O)cc(N4CCOCC4)oc23)cc1`: the parasite growth turned out to be 104 ± 7.9%.

In turn, `O=c1[nH]nc(Sc2ncc([N+](=O)[O-])s2)n1-c1ccc2c(c1)OCCO2` showed a parasite growth of 130 ± 46%.

`CC1(C)NC(=O)N(c2ccc([N+](=O)[O-])c(C(F)(F)F)c2)C1=O` [Nilutamide] showed a parasite growth of 150 ± 36%.

`Cc1cc(C)c(S(=O)(=O)Nc2cccc(C(F)(F)F)c2)c(C)c1`: the parasite growth was 169 ± 30%.
